HT1080NT lethal: kills 2HG-producing HT-1080-NT fibrosarcoma cells; HT-1080-NT fibrosarcoma viability, CellTiter-Glo ATP luminescence, 48 h; Potency, µM (titrated, usually from 46.1 µM), for the others: at the highest dose activity, negative = less viability, most hits filed as cytotoxic; hit rate 1.6% among 360,000;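 further: NT is the 2HG producing partner of a matched IDH1 knockdown line; potency means the concentration at half of the fitted maximal effect; 0% = DMSO-treated cells and -100% = media-only wells without cells; nearly all actives have a fitted effect of over 55% in size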
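HT-1080-NT fibrosarcoma cells (2HG-overproducing), 750 cells/well in RPMI with 5% FBS, dosed after 2 h and incubated 48 h at 37C. CellTiter-Glo luminescence normalized to DMSO and no-cell wells; concentration-response curves fitted and classed.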
IL-1B inflam inh: inflammasome signaling inhibition, IL-1 beta readout | THP-1 LPS/ATP IL-1B secretion, AlphaLISA, 16 h; hits give low values | activity change, % at 57.5 µM | hit rate 4.7% among 360,000; in the data active means activity change below about -50%; inconclusive means mostly about -30% to -49%
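THP-1 cells pretreated 1 hr with compounds (up to 57.5 uM final), then stimulated with LPS (250 ng/mL final) plus ATP (1.25 mM final); secreted IL-1B measured by AlphaLISA after 16 hr, decreased signal indicating inhibition.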
DT40 TDP1 CPT: growth inhibition of DT40 Tdp1-/-;hTDP1 cells with camptothecin (screen for TDP1 inhibitors). hit rate 12% among 420,000. Potency, µM (series often up to 46.2 µM), for the others: top-dose activity change, negative = growth inhibition, most hits filed as inhibitors. chicken DT40 Tdp1-/-;hTDP1 cells + 20 nM CPT, ATP luminescence, 48 h; further: potency means the concentration at half of the fitted maximal effect; nearly all actives have a fitted effect of over 55% in size
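Chicken DT40 Tdp1-/- cells complemented with human TDP1, 400 cells/well, exposed to compounds plus 20 nM camptothecin for at least 48 h at 37 C; viability read as ATP content by CellTiter-Glo luminescence.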
DT40 TDP1 no CPT: qHTS for Inhibitors of human tyrosyl-DNA phosphodiesterase 1 (TDP1): qHTS in cells in absence of CPT; DT40 Tdp1-/- hTDP1 cells, no CPT, ATP luminescence, 48 h; Potency, µM (series often up to 46.2 µM), inactives show at the highest dose activity change, negative = growth inhibition, most hits filed as inhibitors; hit rate 15% among 420,000; further: potency means the concentration at half of the fitted maximal effect; nearly all actives have a fitted effect of over 55% in size
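Camptothecin absent (DMSO only). Human TDP1-complemented DT40 knockout cells, 400 cells/well, 37 °C for minimum 48 hr; ATP measured via CellTiter-Glo, 30 min dark incubation, luminescence.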
HT1080 IDH1KD tx: kills HT-1080 cells with IDH1 knockdown | HT-1080 IDH1 knockdown viability, ATP luminescence, 48 h | hit rate 2% among 360,000 | Potency, µM (highest dose often 46.1 µM), without a hit: at the highest dose activity, negative = toxicity, actives largely listed as cytotoxic;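 further: potency means the concentration at half of the fitted maximal effect; 0% = DMSO wells and -100% = cell-free medium wells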
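Cytotoxicity counter-line: IDH1KD HT-1080, 48 h, CellTiter-Glo. Curves classed by r2, magnitude and activity.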
* hit, by the source's call; ? = inconclusive; . = no result given; [ ] = remark or other dose. The list is not random: actives were taken first. Their share in the collection is about 19%. Unless noted, the call rests on the fitted dose curve; in most records, active means well fitted curve in the direction sought with a large enough effect; inconclusive means small, poorly fitted or top-dose-only effect, or another doubt; inactive means no such curve, though single readings can be large; an effect the other way counts as inactive or inconclusive. Unless noted, on the % scale 0 is the no-effect control and ±100 the full control effect.

SMILES	HT1080NT lethal	IL-1B inflam inh	DT40 TDP1 CPT	DT40 TDP1 no CPT	HT1080 IDH1KD tx
CCCS(=O)(=O)c1c(S(=O)(=O)CCC)c2cc(C(C)(C)C)ccn2c1C(=O)c1ccccc1	.	.	18µM*	16µM*	.
Cc1cccc(C(=O)NCc2nc(-c3cccc(NC(=O)c4ccoc4C)c3)oc2C)n1	.	.	2%[9.04 µM]	13µM*	.
Cc1ccc(C)n1-c1cc(S(=O)(=O)N2CCOCC2)ccc1N1CCCC1	0%	-11	21µM*	26µM*	1%
COc1ccc(CN2C(=O)N(c3ccc(F)cc3)C(=O)C2CC(=O)Nc2ccccc2)cc1 (stereo unspecified)	.	.	13µM*	13µM*	.
CS(=O)(=O)c1cccc(C(=O)Nc2ccc(S(=O)(=O)N3CCCCC3)cc2)c1	-9%	11	10µM*	18µM*	-16%
CSC(=NC#N)N1CCN(c2ccccc2)CC1	-4%	-10	2%	6%	5%
COc1ccc(-c2nc3sc(CCNC(=O)C(=O)Nc4cc(C)cc(C)c4)c(C)n3n2)cc1	.	.	-3%	-19%	.
CCc1cc[n+](-c2nc3ccccc3nc2C(=C=[N-])C#N)cc1	5%	3	-6%	-1%	0%
CCOC(=O)c1c(C)oc2ncnc(Nc3ccc(F)cc3Cl)c12	.	.	3%	-17%	.
CCOc1ccc(C(C)NC(=O)c2cccs2)cc1OCC (stereo unspecified)	3%	-6	-21%	?	-4%
CCN(CC)CCCN(C(=O)c1ccc(F)cc1)c1nc(-c2ccc(OC)cc2)cs1	?	-93*	13µM*	10µM*	23µM*
COc1cc(/C=N/N2C(=O)C3C4C=CC(CC4)C3C2=O)ccc1O (stereo unspecified)	2%	56	-16%	0%	7%
COc1ccc(C2CC(=O)c3cc(-c4nc(-c5ccc(Cl)cc5)c(C)s4)c(=O)[nH]c3C2)cc1 (stereo unspecified)	.	.	?	1.8µM*	.
Cc1ccc(C(=O)c2ccccc2C(=O)OCC(=O)NC(=O)NC(C)(C)C)cc1	-5%	20	-16%	-26%	-5%
COc1ccc(NC(C)=O)cc1S(=O)(=O)N1CCN(C/C=C/c2ccccc2)CC1	5%	-4	-9%	-20%	7%
COc1cccc(C(=O)c2cn(CC(=O)Nc3cccc(C(F)(F)F)c3)c3nc(C)ccc3c2=O)c1	.	.	-5%	?	.
COc1ccc(-c2c3c(=O)n(C)c(=O)n(C)c3cn2-c2ccccc2)cc1	-2%	14	26µM*	13µM*	-5%
CSCCC(NC(=O)/C(=C/c1ccco1)NC(=O)c1ccc(Br)o1)C(=O)O (stereo unspecified)	18%	19	0%	-5%	0%
Cc1ccc(-n2c(=O)c3c(c4cc(C)ccc4n3C)n(CC(=O)c3ccc(Cl)cc3)c2=O)cc1	.	.	-4%	-17%	.
CC(=O)Nc1cccc(-c2csc(C(NC(C)=O)c3ccc(F)c(F)c3)n2)c1 (stereo unspecified)	23%	-4	-11%	-22%	1%
CC1=C(C(=O)Nc2ccc(F)cc2F)C2(CCCCCC2)OC1=O	.	.	-13%	-20%	.
O=C(Nc1ccc2nc[nH]c2c1)c1ccco1	22%	0	-29%	-16%	-2%
Cc1nn(-c2ccccc2)c2c1C(c1ccc([N+](=O)[O-])cc1)N1C(=N2)C(=O)Nc2ccccc21 (stereo unspecified)	-17%	-75*	?	15µM*	-25%
O=C(Nc1cc(Sc2ccccn2)cc([N+](=O)[O-])c1)c1cccc(F)c1	-25%	-23	?	?	?
Cc1ncoc1C(=O)N1CCCC(CCC(=O)NCc2ccccc2F)C1 (stereo unspecified)	?	12	?	21µM*	-11%
Cc1ccc(NC(=O)Nc2nnc(N(C)Cc3ccccc3)s2)c(C)c1	.	.	-23%	?	.
CCCn1c(SCC(=O)NCc2ccc(C)cc2)n[nH]c1=O	-2%	-8	-18%	13%	-6%
CCOc1ccc(-c2nc(CCl)cs2)cc1	10%	-2	10µM*	?	10%
